# From PubChem BioAssay (NCI)
# Values joined by “and” are separate entries in the source; they are usually repeats but may differ in a detail not shown here. Identical values can stand only once. The panel holds about 83,000 compounds, 20% with a hit somewhere; the sample as a whole holds those more often.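 A percent growth of 40 corresponds to 60% growth inhibition; 0 means no net growth; -100 means all cells died. Active threshold: below 10.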 Active and inactive are the calls of the source.
# Legend:
# Assay in all cases: NCI-60 one-dose screen, 48 h (100 = growth as untreated, 0 = no growth, -100 = all killed)
# Conditions in all cases: 10 µM unless noted
# T-47D breast = test system: T-47D breast
# BT-549 breast = test system: BT-549 breast
# MDA-MB-435 melanoma = test system: MDA-MB-435 melanoma
# MCF7 breast = test system: MCF7 breast
# HCT-116 colon = test system: HCT-116 colon
# HCC-2998 colon = test system: HCC-2998 colon
# KM12 colon = test system: KM12 colon
# SW-620 colon = test system: SW-620 colon
Structure (SMILES),growth (T-47D breast),growth (BT-549 breast),growth (MDA-MB-435 melanoma),growth (MCF7 breast),growth (HCT-116 colon),growth (HCC-2998 colon),growth (KM12 colon),growth (SW-620 colon)
CN(C)CCCn1c2nc(=O)[nH]c(=O)c-2nc2cc(Cl)c(Cl)cc21,34.8% (inactive),113% (inactive),106% (inactive),4.93% (active),-18.5% (active),91.6% (inactive),57.5% (inactive),–
Cc1ccc(-c2nc([P+](c3ccccc3)(c3ccccc3)c3ccccc3)c(Nc3ccccc3)o2)cc1,8.18% (active),2.14% (active),-32.9% (active),0.233% (active),-22.2% (active),-51.5% (active),-35.1% (active),–
C=C1CC[C@@H]2[C@](C)(COC(C)=O)[C@H](OC(C)=O)CC[C@@]2(C)[C@@H]1CC(Nc1ccc(S(=O)(=O)Nc2nccs2)cc1)C1=CCOC1=O (some centres not stated),34.6% (inactive),-23.5% (active),-8.31% (active),-21.3% (active),-30.4% (active),54.2% (inactive),-0.895% (active),–
CCCc1cc(C(N)=S)ccn1,105% (inactive),98.1% (inactive),105% (inactive),108% (inactive),95.8% (inactive),108% (inactive),–,–
O=c1c(/C=C/c2ccco2)nnc2sc(Nc3ccc(Cl)cc3)nn12,88.2% (inactive),99.9% (inactive),100% (inactive),82.5% (inactive),99% (inactive),96.3% (inactive),103% (inactive),–
CCOC(=O)C1=C(C)NC(=O)NC1c1c(Cl)n(-c2ccccc2)c2ccccc12 (configuration not stated),90.4% (inactive),70.4% (inactive),54% (inactive),87.9% (inactive),–,91.8% (inactive),92.3% (inactive),–
O=c1c2c([nH]c3ccccc13)CCCC2,105% (inactive) and 55.5% (inactive),106% (inactive) and 59% (inactive),103% (inactive) and -56.9% (active),88.7% (inactive) and 17.7% (inactive),95.6% (inactive) and 23.5% (inactive),55.5% (inactive),99.2% (inactive) and 19.7% (inactive),–
O=C(CCN1CCOCC1)Nc1cccc(-n2cc(-c3ccncc3)c(-c3ccc(Cl)c(O)c3)n2)c1,38.3% (inactive),11.6% (inactive),-64.1% (active),11.4% (inactive),21.1% (inactive),66.9% (inactive),23.7% (inactive),–
Cn1cc(C2=C(c3cccc4ccccc34)C(=O)NC2=O)c2cc(Br)ccc21,81.3% (inactive),109% (inactive),95.7% (inactive),84.3% (inactive),–,126% (inactive),89.7% (inactive),96.1% (inactive)
CCOC(=O)c1cnn(CC(O)CC)c1NC(=O)NCc1ccccc1C(F)(F)F (configuration not stated),86.7% (inactive),84.4% (inactive),105% (inactive),93.7% (inactive),78.5% (inactive),100% (inactive),103% (inactive),–
COc1cc(C=O)ccc1Oc1ccc([N+](=O)[O-])cc1[N+](=O)[O-],75.2% (inactive),98% (inactive),112% (inactive),99.2% (inactive),94.9% (inactive),109% (inactive),105% (inactive),–
COc1ccc2nc3cc(Cl)ccc3c(NCCCNCCC(C)O)c2c1 (configuration not stated),4.09% (active),-1.95% (active),-86.3% (active),-0.546% (active),-49.9% (active),-60.9% (active),-20% (active),–
C=C(CNCCc1ccc(O)cc1)[C@@H]1CC[C@]2(CO)CC[C@]3(C)[C@H](CC[C@@H]4[C@@]5(C)CCC(NCCc6ccc(O)cc6)C(C)(C)[C@@H]5CC[C@]43C)[C@@H]12 (some centres not stated),-69.1% (active),-79.7% (active),-89.9% (active),-74.3% (active),-92% (active),-91.3% (active),-77.4% (active),–
COc1ccc(-c2cc3cnc4ccccc4c3oc2=O)cc1,87.1% (inactive),101% (inactive),98.6% (inactive),86.9% (inactive),–,89.2% (inactive),103% (inactive),–
C#CCOc1cccc(Nc2ncc3ncn(C4CCN(C(=O)CCl)C4)c3n2)c1 (configuration not stated),-10.5% [6.25 µM] (active),29.3% [6.25 µM] (inactive),35.2% [6.25 µM] (inactive),8.03% [6.25 µM] (active),0.194% [6.25 µM] (active),74.9% [6.25 µM] (inactive),87.5% [6.25 µM] (inactive),–
